Pf Dd2 growth – qHTS Primary assay for Inhibitors of Plasmodium falciparum Dd2 growth in vitro. P. falciparum Dd2 growth, SYBR Green, 72 h. Potency, µM (highest dose often 28.9 µM), most hits filed as inhibitors. hit rate 4.3% among 120,000. AID 1347417, 2020; active = well fitted inhibition curve with a large enough effect; note: nearly all actives have a fitted effect of over 65% in size
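Readout: SYBR Green fluorescence, 485 nm excitation, 535 nm emission, after ~16 h lysis at 37C. Before that, Dd2-infected red cells (2.5% hematocrit) grew 72 h with compound, 29 uM top final concentration.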
Hits are given with their value; 0 = inactive; [ ] = dose if it differs, or a comment. Many of the other results were omitted from the sample, so hits are more common in it than they were.

SMILES | Pf Dd2 growth
COCCCNc1ncc(C(=O)O)c(-c2ccccc2)n1 | 0
Cc1noc2c(-c3cccnc3NCCCn3ccnc3)cc(-c3ccccc3)nc12 | 10µM
COCCn1ccc2c(C3=CCOCC3)nc(-c3cccc(N[S+](C)(=O)[O-])c3)cc21 | 0
Cc1nnc(N2CCCC(C(=O)NCc3ccccc3F)C2)c2nn(-c3ccc(Cl)cc3)c(C)c12 (configuration not stated) | 0
O=C(NCCc1ccc(Cl)cc1)C(=O)NCC(c1ccco1)S(=O)(=O)c1cccs1 (configuration not stated) | 0
Cc1ccc(CN2CCSc3ccc(C(=O)N4CCN(c5ccc(Cl)cc5)CC4)cc32)cc1 | 8.9µM
Cc1noc(C)c1-c1cc(-c2ccccc2O)cn2cncc12 | 14µM
CCCc1noc(-c2nnn3c2COC(c2ccc(OC)cc2)C3)n1 (configuration not stated) | 0
COc1ccc(-c2noc(-c3cc(-c4ccc(F)cc4)n[nH]3)n2)cc1 | 0
O=C(CCC[C@H]1NC[C@@H]2C[C@H]1CN(Cc1ccccc1)C2)NCCN1CCCCC1 | 0
COCCNC(=O)c1ccc(OC2CCN(Cc3cccc4c3OCO4)CC2)c(Cl)c1 | 7.1µM
CCN1c2cc(C(=O)Nc3cccc(C)c3)ccc2C(=O)N2CCCC21 (configuration not stated) | 0
CC1(C)CNC(=O)c2nc(CCSCc3ccco3)[nH]c2C1 | 0
Cc1cc(C[C@@H]2COC[C@@H]2NC(=O)c2ccc3n[nH]nc3c2)on1 | 0
Nc1nc2c(s1)CN(C(=O)C1CCC(=O)N(C3CCCC3)C1)CC2 (configuration not stated) | 0
Cc1ccc(C2CCN(C(=O)c3cnn(-c4cccc(Cl)c4)c3C3CCN(C(=O)OC(C)(C)C)CC3)C2)cc1 (configuration not stated) | 4.47µM
CN(C)C(=O)c1ccc2c(c1)N(C)C(CC(=O)NC(C)(C)c1ccccc1)CO2 (configuration not stated) | 0
CN(C(=O)Cc1c[nH]c2ccccc12)C1CCc2nn(C)c(=O)n2CC1 (configuration not stated) | 0
Cc1cc(C)n(CC(=O)N2CCc3nn(Cc4ccccc4)c(=O)n3CC2)n1 | 0
CCOC(=O)c1cnc2c(C)cccc2c1NCCc1ccc(OC)c(OC)c1 | 0
CCOc1nc(NC(=O)NS(=O)(=O)Oc2ccccc2Cl)nc(-c2ccccc2)n1 | 0
Nc1cc(=O)nc(SCC(=O)Nc2ccc(F)cc2)n1CCc1ccccc1 | 0
Cc1c(Cl)cccc1NC(=O)CN(CCc1ccccc1)S(=O)(=O)c1ccccc1 | 0
COc1cccc(C(=O)NC2CCN(c3nnc4ccccn34)CC2)c1 | 0
OC[C@@H](O)CNc1nccc(C2(c3ccccc3Cl)CCNCC2)n1 | 0
SMILES | Pf Dd2 growth
COCC(=O)N[C@H]1C[C@@H](Cc2cc(CO)on2)C1(C)C | 0
OC1CCOC2(CCN(Cc3ccc(Br)o3)CC2)C1 (configuration not stated) | 0
O=C(NCCCN1CCc2ccccc2C1)C1CCCCC(=O)N1Cc1ccccc1 (configuration not stated) | 4µM
Cc1noc(C)c1C(=O)N1C[C@@H](COc2ccccc2)[C@H](C(N)=O)C1 | 0
COc1ccc(Cn2c(=O)[nH]c3cc(C(=O)N4CCN(c5cc(Cl)ccc5C)CC4)ccc3c2=O)cc1 | 0
O=C(CC1CCOCC1)N1CCN(Cc2ccc(F)cc2F)CC1 | 0
COc1ccccc1-c1ccc2ncc(Nc3cccc(O)c3)n2n1 | 12.6µM
COc1ccc(C2C(C(=O)Nc3ccc(C)cc3C)=C(C)Nc3nc(SC)nn32)cc1OC (configuration not stated) | 0
COc1ccc2[nH]c(C(=O)N3CCC4(CC3)CC(O)CCO4)cc2c1 (configuration not stated) | 11µM
Cc1ccc(C(=O)Nc2ccc(C(=O)O)cc2)cc1S(=O)(=O)N1CCC(C)CC1 | 0
CNC(=O)[C@@H](c1ccc(OC)cc1)N1CCC[C@H]1C(=O)N(C)Cc1ccccc1 | 0
COCCOc1ccc2c(n1)CCN(C(=O)C1CCCC1)C2 | 0
Cc1ccc2c(=O)cc(C(=O)Nc3ccc(S(=O)(=O)N4CCCC(C)C4)cc3)oc2c1C (configuration not stated) | 0
CN(C)C[C@@H]1CN(Cc2ccccc2)C[C@H]1NC(=O)Cc1cccnc1 | 0
CC(=O)N1CCOc2ccc(CCC(=O)NCCN3CCCCC3C)cc2C1 (configuration not stated) | 0
COc1ccc(Cn2c(C(=O)O)c(CNC3CCC(C)CC3)c3ccc(C)cc32)cc1 (configuration not stated) | 0
CCCC1=Nc2cc(C(=O)NCc3ccccc3)ccc2Sc2ccccc21 | 11µM
Cc1c(C(=O)N2CCC(C)CC2)c(S(=O)(=O)NCc2ccc(Cl)cc2)c(C)n1C | 0
CCCN1CCN(CCNC(=O)Nc2cc(Cl)c(OC)cc2OC)CC1 | 0
O=C(C[C@@H]1C[C@H]2O[C@H](CNC(=O)N3CCOCC3)[C@@H](O)[C@H]2O1)N1CCC(F)(F)C1 | 0
CCN1CCN(Cc2c(O)ccc3c(=O)c(Oc4ccccc4C(C)C)c(C(F)(F)F)oc23)CC1 | 0.0631µM
CCOc1ccccc1NC(=O)c1cc(S(=O)(=O)NC2CCCC2)ccc1F | 0
CC1=C(C(=O)Nc2ccc(C)cc2C)C(c2ccc[nH]2)n2ncnc2N1 (configuration not stated) | 0
COc1ccccc1-c1cc2c(ccn2C)c(C(=O)NCCc2cnc[nH]2)n1 | 0
Cc1ccc(NC(=O)Cn2c(=O)n(Cc3ccc4c(c3)OCO4)c(=O)c3oc4ccccc4c32)cc1C | 0
SMILES | Pf Dd2 growth
COc1ccc(-c2noc([C@@H]3CCCN3C(=O)C3(c4ccc(OC)cc4)CC3)n2)cc1 | 0
CCOc1ccccc1C1C(C(N)=O)=C(C)Nc2nc(-c3ccccc3Cl)nn21 (configuration not stated) | 0
O=C(N[C@H]1C[C@@H](CO)N(Cc2ccco2)C1)c1cccnc1 | 0
Cc1cccc(N2CCN(c3nc4ccccc4c4nc(-c5cccnc5)nn34)CC2)c1C | 0
CN(CC1CCOCC1)S(=O)(=O)c1ccc(F)cc1F | 0
O=C(c1ccc2c(c1)N(Cc1cccc(Cl)c1)C(=O)c1ccccc1S2(=O)=O)N1CCCCCC1 | 0
COc1cc(CN2CCN(S(=O)(=O)c3ccc(F)cc3)CC2)cc(OC)c1OC | 0
Oc1ccc(-c2nc(-c3ccccc3)c(-c3ccc(Br)cc3)[nH]2)cc1 | 6.3µM
CCc1nn(CC(=O)N2CCN(c3cccc(OC)c3)CC2)c(=O)c2cc3occc3n12 | 0
Cc1cc(C)cc(C(=O)N2CCC(n3cc(-c4nc(-c5ccccc5)no4)nn3)C2)c1 (configuration not stated) | 0
CCc1ccc2nc(N3CCN(C(=O)C4CC4)CC3)sc2c1 | 0
COc1ncccc1-c1nccn2c(C3CN(Cc4c[nH]c5ccccc45)C3)ncc12 | 3.5µM
CCc1ccc(-n2c(-c3ccccc3)c(C)n3c4c(=O)n(C)c(=O)n(C)c4nc23)cc1 | 0
Cc1cc(C)c(NC(=O)CSc2nc(=O)n(Cc3ccco3)c3c2CCC3)c(C)c1 | 0
COc1cccc(N2C(=O)N[C@@H]3CCN(C(=O)c4ccc(C(F)(F)F)cc4)[C@@H]3C2=O)c1 | 0
COc1ccc(CN2CC[C@H]3COC(=O)N3c3ccc(OC)cc3C2)cc1 | 0
Cc1coc2c(C)c3oc(=O)c(CCC(=O)NCCc4ccc(Cl)cc4)c(C)c3cc12 | 0
Cc1ccc(-n2nc3n(c2=O)CCN(C(=O)Cc2ccc(F)cc2)C3)cc1 | 0

Assay outcomes from PubChem BioAssay.
